Results filed as inconclusive are left out. Active and inactive are the calls of the source. How the source made its calls: active means hit-call score of the fitted dose curve at least 0.9, where 1 is the maximum; inconclusive means response in the unintended direction; inactive means score below 0.9.
read-out: Cytochrome P450 2C19 (Homo sapiens) (UniProt P33261); assay: CLD_CYP2C19_48hr: CellzDirect (CLD) Gene Expression Assay for xenobiotic metabolism (CYP2C19) at 48 hours (AID 2283700);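 further: fitted upward so actives raise CYP2C19 mRNA above the 0.2% DMSO vehicle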
Procedure: CLD_48hr is a cell-based, multiplexed-readout assay that uses hepatocyte, a human liver primary cell, with measurements taken at 48 hours after chemical dosing in a 96-well plate.CLD_CYP2C19_48hr is one of 16 assay component(s) measured or calculated from the CLD_48hr assay. It is designed to make measurements of mRNA induction, a form of inducible reporter, as detected with chemiluminescence signals by Quantitative Nuclease Protection Assay (qNPA) technology.Data from the assay component CLD_CYP2C19_48hr was analyzed at the endpoint, CLD_CYP2C19_48hr, in the positive analysis fitting direction relative to DMSO as the negative control and baseline of activity. Using a type of inducible reporter, gain-of-signal activity can be used to understand changes in the reporter gene as they relate to the gene CYP2C19. Furthermore, this assay endpoint can be referred to as a primary readout. To generalize the intended target to other relatable targets, this assay endpoint is annotated to the cyp intended target family, where subfamily is xenobiotic metabolism.
Human hepatocyte cultures were treated daily for two consecutive days with fresh dosing solutions containing appropriate concentrations of the 320 ToxCast chemicals (chemical identities were blinded to CellzDirect and other ToxCast collaborators), vehicle control (0.2% DMSO), and positive control inducers as summarized in Table 1. Due to the large number of treatment groups and chemicals examined, the ToxCast chemicals were divided into two groups (spanning two independent cultures of hepatocytes from separate donor preparations (Hu778: ToxCast plates 1 and 2; Hu776: ToxCast plates 3 and 4). Each preparation of human hepatocyte cultures was treated with respective vehicle control, medium only control, set of six positive controls/reference chemicals for the five hepatic receptor pathways, and a subset of eight of the ToxCast chemicals (indoxacarb, pyrithiobac-sodium, norflurazon, cyhalofop-butyl, methomyl, thiram, acetochlor, and propiconazole). These replicate data, coupled with internal replicates designed within the blinded ToxCast chemical library, provided additional data to evaluate interindividual differences between hepatocyte preparations and their potential impact on chemical profiles.Cell morphology and integrity were evaluated using phase-contrast microscopy as an indicator of hepatocyte cell health (Tyson & Green, 1987). Cultures for each treatment group (i.e., media, vehicle [0.2% DMSO], positive control inducers [multiple concentrations], and the ToxCast chemicals [multiple concentrations]) were observed and cell morphology was assessed relative to vehicle control cultures at each harvest time point (0, 6, 24, or 48 h). […] Images were evaluated at the conclusion of the study to assess changes in cell integrity and account for the effects of chemical exposure on uncharacteristic changes in concentration-dependent gene expression profiles. The results from these determinations of apparent cytotoxicity were annotated (yes/no) alongside the corresponding qNPA data for reference.At the conclusion of each treatment period, hepatocyte cultures (96-well) were washed with 1 volume of HBSS, lysed by addition of 25 ul ArrayPlate lysis buffer (HTG, Tucson, AZ), and 70 ul/well of Denaturation Oil, denatured by incubation at 95C for 10 min, and frozen at approximately -70C until analysis by nuclease protection assay (qNPA) (Roberts et al., 2007). For qNPA analysis, cell lysates were thawed at 50C for approximately 30 min, qNPA probes were added, and samples were incubated at 95C for 10 min to begin the detection process by denaturing the target RNA, dissociating the duplexes and secondary structure hybridization. At the conclusion of the hybridization period, S1 nuclease reagent was added to each sample to digest all nonprotected nucleotides at 50C for 60-90 min. […]

Sequence of Cytochrome P450 2C19 (Homo sapiens) (P33261 whole entry, looked up): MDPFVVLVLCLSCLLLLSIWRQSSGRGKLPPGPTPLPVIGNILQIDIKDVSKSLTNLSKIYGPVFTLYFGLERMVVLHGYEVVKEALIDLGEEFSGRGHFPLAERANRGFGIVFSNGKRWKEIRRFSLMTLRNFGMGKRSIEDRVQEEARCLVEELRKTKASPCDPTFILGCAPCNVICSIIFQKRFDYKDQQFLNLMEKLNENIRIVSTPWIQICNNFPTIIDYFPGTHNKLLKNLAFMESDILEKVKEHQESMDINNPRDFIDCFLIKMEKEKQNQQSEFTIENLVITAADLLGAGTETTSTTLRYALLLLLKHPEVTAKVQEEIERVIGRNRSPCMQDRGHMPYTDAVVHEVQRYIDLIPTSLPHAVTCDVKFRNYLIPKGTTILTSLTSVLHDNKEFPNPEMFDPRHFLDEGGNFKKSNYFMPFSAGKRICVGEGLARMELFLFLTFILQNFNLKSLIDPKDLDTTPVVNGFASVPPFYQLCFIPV

Structure (SMILES) | outcome
C#CCOC(=O)[C@@H](C)Oc1ccc(Oc2ncc(Cl)cc2F)cc1 | inactive
CCCN(CCC)C(=O)SCC | inactive
OB(O)O | inactive
COc1c(Cl)ccc(Cl)c1C(=O)O | inactive
CCCOC(=O)NCCCN(C)C | inactive
CCC(O)=C1C(=O)CC(C(=O)O)CC1=O (stereo not given) | inactive
COC(=O)c1ccc(CNS(C)(=O)=O)cc1S(=O)(=O)NC(=O)Nc1nc(OC)cc(OC)n1 | inactive
COC(=O)CSc1cc(N=c2sc(=O)n3n2CCCC3)c(F)cc1Cl | inactive
CCC(C)OC(=O)N1CCCCC1CCO (stereo not given) | inactive
Oc1ccc(C(c2ccc(O)cc2)C(Cl)(Cl)Cl)cc1 | inactive
CC1(C)C(C=C(Cl)Cl)C1C(=O)OCc1cccc(Oc2ccccc2)c1 (stereo not given) | inactive
CCCCOC(=O)C(C)Oc1ccc(Oc2ccc(C(F)(F)F)cn2)cc1 (stereo not given) | inactive
CCOC(=O)C(C)Oc1ccc(Oc2cnc3cc(Cl)ccc3n2)cc1 (stereo not given) | inactive
COc1nc(C)nc(NC(=O)NS(=O)(=O)c2ccccc2OCCCl)n1 | inactive
CCCOC(=O)c1ccc(C(=O)OCCC)nc1 | inactive
COC(=O)c1ccc(I)cc1S(=O)(=O)NC(=O)Nc1nc(C)nc(OC)n1 | inactive
CCOC(=O)C(C)Oc1ccc(Oc2nc3ccc(Cl)cc3o2)cc1 (stereo not given) | inactive
c1ccc(Nc2ccccc2)cc1 | inactive
CCCCOC(=O)[C@@H](C)Oc1ccc(Oc2ccc(C(F)(F)F)cn2)cc1 | inactive
CCN(CC)C(=O)c1cccc(C)c1 | inactive
COC(=O)c1ccccc1S(=O)(=O)NC(=O)Nc1nc(OC(F)F)cc(OC(F)F)n1 | inactive
CCCCCCC(C)OC(=O)COc1nc(F)c(Cl)c(N)c1Cl (stereo not given) | inactive
CCSC(=O)N(CC(C)C)CC(C)C | inactive
CCCCC(CC)COC(=O)c1ccccc1C(=O)O (stereo not given) | inactive
COC(=O)c1cccc(C)c1S(=O)(=O)NC(=O)Nc1nc(OCC(F)(F)F)nc(N(C)C)n1 | inactive
